From PubChem
Only some compounds are listed: those with a hit (about 2.8% of all), similar ones and a draw of the others.
pPAFAH FP inh: inhibitors of human plasma PAF acetylhydrolase (pPAFAH) | 330,000 compounds, 1.5% hits | Q13093 | recombinant pPAFAH, FP-rhodamine probe fluorescence polarization | inhibition, % at 3.39 µM;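 active = inhibition above the mean inhibition across the screen plus 3 SD, cut at about 25% in these data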;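 note: inhibitors block binding of the rhodamine activity-based probe so polarization drops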
Target sequence (Q13093 whole entry, looked up): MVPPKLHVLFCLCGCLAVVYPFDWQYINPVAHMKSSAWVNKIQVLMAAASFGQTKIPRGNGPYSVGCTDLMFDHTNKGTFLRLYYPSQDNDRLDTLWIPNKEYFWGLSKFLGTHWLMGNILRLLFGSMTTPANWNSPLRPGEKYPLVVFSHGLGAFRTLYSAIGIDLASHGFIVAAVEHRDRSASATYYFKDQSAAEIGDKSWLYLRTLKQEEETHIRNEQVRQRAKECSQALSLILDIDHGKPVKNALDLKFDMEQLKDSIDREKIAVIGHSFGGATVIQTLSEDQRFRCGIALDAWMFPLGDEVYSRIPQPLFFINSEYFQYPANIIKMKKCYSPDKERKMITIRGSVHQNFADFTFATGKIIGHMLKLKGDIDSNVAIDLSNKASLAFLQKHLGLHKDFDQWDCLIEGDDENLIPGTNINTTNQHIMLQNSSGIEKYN
PAFAH1B2 FP inh: blocks human PAF acetylhydrolase 1b catalytic subunit 2 | P68402 | recombinant PAFAH1B2, FP-rhodamine activity probe, fluorescence polarization | inhibition, % at 3.39 µM | 340,000 compounds, 1.2% hits | AID 492953;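 active = inhibition above the mean of all tested compounds plus 3 SD, cut at about 24% in these data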
Fam108B counter: Fam108B inhibition, counter-screen for RBBP9 inhibitors; recombinant Fam108B, FP-Rh probe fluorescence polarization; inhibition, % at 9.51 µM; 300,000 compounds, 0.33% hits;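 active = inhibition above the screen mean inhibition plus 3 SD, computed separately per campaign, cut at about 18% in these data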;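 note: inhibitors lower polarization as less probe binds the enzyme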
PME-1 primary: blocks human protein phosphatase methylesterase 1. Q9Y570. recombinant PME-1, FP-Rh probe fluorescence polarization. inhibition, % at 5.9 µM. 320,000 compounds, 0.53% hits. AID 2130;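 active = inhibition above the campaign mean of all compounds plus 3 SD, cut at about 26% in these data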;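 note: competitive labeling of PME-1 active site by serine hydrolase directed probe; inhibitors block probe labeling so polarization falls and inhibition rises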
PAFAH1B3 FP inh: blocks human PAF acetylhydrolase 1B catalytic subunit 3; Q15102; recombinant PAFAH1B3, FP-rhodamine probe, fluorescence polarization; inhibition, % at 3.39 µM; 340,000 compounds, 0.28% hits; AID 492972;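 active = inhibition above the screen-wide average of all tested compounds plus 3 SD, cut at about 25% in these data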
Target sequence (Q15102 whole entry, looked up): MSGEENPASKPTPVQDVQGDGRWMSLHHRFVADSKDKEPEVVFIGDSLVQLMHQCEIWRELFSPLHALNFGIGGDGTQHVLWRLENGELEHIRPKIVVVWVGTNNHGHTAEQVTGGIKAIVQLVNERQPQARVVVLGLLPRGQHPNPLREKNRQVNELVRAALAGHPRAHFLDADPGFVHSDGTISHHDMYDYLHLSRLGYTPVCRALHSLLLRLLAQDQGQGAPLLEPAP
PAFAH2 inh: inhibitors of human PAFAH2; 340,000 compounds, 0.99% hits; Q99487; AID 492956; inhibition, % at 3.39 µM; recombinant PAFAH2, FP-rhodamine activity probe, fluorescence polarization;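 active = inhibition above the mean over all tested compounds plus 3 SD, cut at about 30% in these data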;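 note: inhibitors block probe labeling of enzyme so polarization drops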
pPAFAH FP conf: pPAFAH (human) inhibition, confirmed. 2,300 compounds, 72% hits. recombinant pPAFAH, FP-Rh probe fluorescence polarization. inhibition, % at 3.39 µM. shares compounds with pPAFAH FP inh;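 active = mean inhibition of the triplicate above the hit cutoff set for the earlier primary screen, cut at about 25% in these data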
Large screens that a line does not name were inactive (follow-up assays come after a bar, where shown).

Cc1ccc(S(=O)(=O)N(C)C)cc1NC(=O)CN1C(=O)NC(Cc2ccccc2)C1=O (configuration not stated)	pPAFAH FP inh 42 | pPAFAH FP conf inactive
COc1cc2c(cc1OC)C(c1ccccc1)N(C(=O)c1cccc(S(C)(=O)=O)c1)CC2 (configuration not stated)	none
CCc1nccn1S(=O)(=O)c1ccccc1[N+](=O)[O-]	none
C/C(=N\Nc1ccc(Cl)c(C(=O)O)c1)c1ccc2c(c1)OCO2	none
CC1(C)CC(NC(=O)C(=O)NCCc2ccc(Cl)cc2)CC(C)(C)N1	none
CC(=O)C(C(C)=O)c1c(Cl)c(O)c(O)c2c(C(=O)c3ccccc3)coc12	pPAFAH FP inh 59 | pPAFAH FP conf 45
N=C1c2c(cc(=O)n3c2[nH]c2ccccc23)CN1CCN1CCOCC1	pPAFAH FP inh 36 | pPAFAH FP conf inactive
O=C(CN1C(=O)/C(=C\c2ccco2)SC1=S)Nc1ccc(O)cc1C(=O)O	pPAFAH FP inh 42 | pPAFAH FP conf inactive
COC(=O)c1cc(O)cc(OC)c1C(=O)c1c(O)cc(C)cc1O	none
CCCCOC(=O)c1ccc(OC(=O)N2CCOCC2)cc1	pPAFAH FP inh 94, PAFAH2 inh 36 | pPAFAH FP conf 97
CC(=O)N1CCN(c2ccc(Nc3nc(C)nc4c3oc3ccccc34)cc2)CC1	pPAFAH FP inh 40 | pPAFAH FP conf 34
CCOc1ccc(NC(=O)CCN2C(=O)c3ccccc3C2=O)cc1	none
Oc1cccc(C=NCc2ccccc2)c1O	pPAFAH FP inh 57 | pPAFAH FP conf inactive
COc1cccc(CNC(=O)c2ccc(CS(=O)c3ccccc3)o2)c1 (configuration not stated)	none
Nc1nc(-c2ccccc2)c(N=Nc2ccccc2Cl)s1	pPAFAH FP inh 39 | pPAFAH FP conf 53
O=C(c1ccccc1)c1ccc(OC(=O)N2CCOCC2)cc1	pPAFAH FP inh 52, PAFAH2 inh 35 | pPAFAH FP conf 53
CCOc1cc(CNCCO)cc(Br)c1OCc1ccc(Cl)cc1Cl	pPAFAH FP inh 42 | pPAFAH FP conf 30
Cc1ccc(C(=O)Nc2nnc(CC(=O)N/N=C/c3ccc(O)c(O)c3)s2)cc1	pPAFAH FP inh 51, PME-1 primary 29 | pPAFAH FP conf 87
Nc1ccc(N2CCN(CCCCN3C(=O)C4CCCN4C3=O)CC2)cc1 (configuration not stated)	pPAFAH FP inh 70 | pPAFAH FP conf inactive
O=C(O)c1cccc(N/N=C/c2cc(Br)cc(Br)c2O)c1	pPAFAH FP inh 45, PME-1 primary 58, PAFAH2 inh 37 | pPAFAH FP conf 44
Cc1ccc2cc(-c3noc(C4CCCO4)n3)c(=O)[nH]c2c1 (configuration not stated)	none
O=C(O)C1=C[C@H](c2ccc(C(F)(F)F)cc2)C[C@H](OCCCCO)O1	none
COC(=O)c1ccc([C@H]2CC(=O)O2)cc1	none
CC(NC(=O)c1ccc(CS(C)(=O)=O)cc1)c1cccc2ccccc12 (configuration not stated)	none
O=C(COC(=O)c1cccc(F)c1)Nc1ccc(Cl)cn1	none (no result: Fam108B counter, PME-1 primary)
CCOC(=O)c1c(NC(=O)/C=C/C(=O)O)sc(C)c1-c1ccc(C)c(C)c1	pPAFAH FP inh 54 | pPAFAH FP conf 63
COc1cccc(-c2cc3nc(-c4ccccc4)cc(=O)n3[nH]2)c1	none
CCN(CC)S(=O)(=O)c1ccc(C(=O)NNC(=O)c2csc(N3CCOCC3)n2)cc1	pPAFAH FP inh 48 | pPAFAH FP conf inactive
Cc1cc(=O)[nH]c(Nc2cccc(F)c2)n1	none
O=C(CSc1n[nH]c(=O)[nH]c1=O)Nc1c(Cl)cc(Cl)cc1Cl	none (no result: Fam108B counter, PME-1 primary)
CC(=O)N1CCN(c2ccc(NCc3ccc(-c4cccc(Cl)c4)o3)cc2)CC1	pPAFAH FP inh 41 (no result: Fam108B counter, PME-1 primary) | pPAFAH FP conf 46
Nc1nc2ccccc2n1CCOc1ccc(F)cc1	none
S=C(NNc1ccnc2cc(Cl)ccc12)Nc1ccc(Cl)cc1Cl	none
CCOc1ccc(-c2ccc(/C=C3/C(=N)N4C(C)=CSC4=NC3=O)o2)c([N+](=O)[O-])c1	pPAFAH FP inh 45 | pPAFAH FP conf 37
COC(=O)c1cc(O)cc(OC)c1Oc1cc(C)cc(O)c1C(=O)O	pPAFAH FP inh 35 | pPAFAH FP conf inactive
CCN(CC)c1ccc(NC(=O)CSc2nc3nc(C)cc(C)c3c(=O)[nH]2)cc1	none
CCN(CC(=O)N1CCOCC1)S(=O)(=O)c1cc(Cl)ccc1Cl	none
COc1ccc(-c2noc(CCCC(=O)NCCc3ccccc3)n2)cc1OC	none
CC(C)c1cccc(-c2ccc3c(c2)S(=O)(=O)c2cccc(C(=O)NCc4ccccc4)c2C3=O)c1	none (no result: Fam108B counter, PME-1 primary)
COc1cccc(C2CC(=O)Nc3cc(OC)c(OC)cc32)c1 (configuration not stated)	none (no result: pPAFAH FP inh, Fam108B counter, PME-1 primary)
CCCCOC(=O)N1CCOCCOCCN(C(=O)OCCCC)CCOCCOCC1	pPAFAH FP inh 35 | pPAFAH FP conf 26
CC1(C)C[C@@H](O)[C@]2(C)CC[C@]3(C)C(=CCC4[C@@]5(C)CC[C@H](O)[C@](C)(CO)C5CC[C@]43C)[C@@H]2C1 (some centres not stated)	none (no result: Fam108B counter, PME-1 primary)
COc1ccc(NC(=O)CN(C)C(=O)c2ccc3[nH]c4c(c3c2)CC(C)CC4)cc1 (configuration not stated)	none
Oc1cccc(C=Nc2cccc3ccccc23)c1O	pPAFAH FP inh 76, PAFAH1B3 FP inh 28 | pPAFAH FP conf inactive
O=C(Oc1ccc(OC(=O)C2CCC2)cc1)C1CCC1	pPAFAH FP inh 42 | pPAFAH FP conf inactive
COc1cc(C2/C(=C(\O)c3ccc4c(c3)OCCO4)C(=O)C(=O)N2Cc2ccco2)cc(OC)c1OC (configuration not stated)	none (no result: pPAFAH FP inh, Fam108B counter, PME-1 primary)
COc1cc(/C=C/C(=O)OCC(=O)NCCCc2ccccc2)cc(OC)c1OC	none (no result: Fam108B counter, PME-1 primary)
O=C1CC(c2cccc([N+](=O)[O-])c2)c2cc3c(cc2N1)CCC3 (configuration not stated)	none
Cc1cc(C)cc(N(CCC#N)C(=O)COC(=O)c2ccc(OCc3c(C)noc3C)cc2)c1	none
O=C(COC(=O)c1ccc(-c2ccccc2)cc1)Nc1ccccc1-c1ccccc1	none
Cc1c(C(=O)NNC(=O)c2ccccc2O)oc2ccc(Br)cc12	pPAFAH FP inh 58 | pPAFAH FP conf 70
Cc1oc(-c2ccc(Cl)cc2)cc1-c1nn2c(-c3ccoc3C)nnc2s1	pPAFAH FP inh 53 | pPAFAH FP conf 43
COc1ccc(S(=O)(=O)N2CCN(C(=O)c3cc4c(s3)CCC4)CC2)cc1	pPAFAH FP inh 43 (no result: Fam108B counter, PME-1 primary) | pPAFAH FP conf 34
